Screening data (PubChem BioAssay)
WRN inhibitor: qHTS for Inhibitors of WRN Helicase. Bifunctional 3'-5' exonuclease/ATP-dependent helicase WRN (Homo sapiens), Q14191. WRN helicase unwinding, fluorescent forked duplex, kinetic. Potency, µM (top dose mostly 114 µM), hits mostly inhibitors. 360,000 compounds, 0.46% hits. AID 651768, 2012; note: nearly all actives have a fitted effect of over 55% in size
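Primary qHTS, 1536-well format. 20 nM WRN + compound, 15 min RT; start with 100 nM forked fluorophore/quencher duplex, 2 mM ATP (final); kinetic read ex 525/em 598 nm.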
PI5P4Ka inh: qHTS for Inhibitors of phosphatidylinositol 5-phosphate 4-kinase (PI5P4K); PI5P4Kalpha enzyme, ADP-Glo luminescence, 60 min; hits give low values; max response, %; 330,000 compounds, 1.2% hits; AID 652105, 2013; active = max response of -50% or lower; inconclusive = between -30% and -50%; inactive = -30% or higher; note: value at the top dose of about 77 µM
Target sequence (P48426 whole entry, looked up): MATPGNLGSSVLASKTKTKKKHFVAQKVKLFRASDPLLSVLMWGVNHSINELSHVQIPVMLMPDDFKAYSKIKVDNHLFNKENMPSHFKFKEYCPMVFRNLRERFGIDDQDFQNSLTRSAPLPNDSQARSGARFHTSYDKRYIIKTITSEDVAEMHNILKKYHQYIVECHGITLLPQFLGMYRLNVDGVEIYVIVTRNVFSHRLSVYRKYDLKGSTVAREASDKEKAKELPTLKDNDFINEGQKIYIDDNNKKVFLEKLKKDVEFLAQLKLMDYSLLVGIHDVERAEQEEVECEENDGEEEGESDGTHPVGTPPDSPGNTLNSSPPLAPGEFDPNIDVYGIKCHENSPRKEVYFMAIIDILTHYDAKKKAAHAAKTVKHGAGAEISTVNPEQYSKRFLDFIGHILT
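Reactions run in 0.038 M HEPES pH 7.4, 0.28 mM EGTA, 0.1% CHAPS and 5% DMSO, with PI5P4Kalpha, substrate, compound and 5 microM ATP final, one hour at room temperature. Readout is ADP-Glo luminescence.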
POLH inh: qHTS for Inhibitors of Polymerase Eta; DNA polymerase eta (Homo sapiens), Q9Y253; recombinant Pol eta, fluorescent DNA replication assay; Potency, µM (highest dose often 114 µM), hits mostly inhibitors; 390,000 compounds, 1.2% hits
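Fluorescent replication assay: 50 nM final substrate added after a 15 min room-temperature compound preincubation with 10 nM enzyme. Signal taken at 0 min and again at 10 min.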
Pol kappa inh: qHTS for Inhibitors of Polymerase Kappa. 400,000 compounds, 0.53% hits. Potency, µM (top dose mostly 107 µM), usual class: inhibitors. purified Pol kappa, fluorescent DNA synthesis assay, 10 min
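50 nM final substrate added after 15 min RT preincubation of 10 nM Pol kappa with compound; fluorescence read at 0 and 10 min.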
POLB inh: qHTS Assay for Inhibitors of DNA Polymerase Beta; P06746; Pol beta primer extension/strand displacement, fluorescence kinetic; Potency, µM (series often up to 114 µM), hits mostly inhibitors; 340,000 compounds, 1.3% hits; AID 485314, 2010
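Preincubation: enzyme (10 nM) with compound, 15 min, RT. Reaction: substrate added to 50 nM final. Reads: 0 and 10 min. Analysis: normalized, Hill fit.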
Pol iota inh: qHTS for Inhibitors of Polymerase Iota; DNA polymerase iota (Homo sapiens), Q9UNA4; Pol iota fluorescent replication assay, 10 min; Potency, µM (highest dose often 115 µM), usual class: inhibitors; 390,000 compounds, 1% hits; AID 588590, 2011
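Fluorescent replication assay read twice, at 0 min and 10 min after adding 50 nM (final) substrate. Enzyme (10 nM) and compounds were first incubated 15 min at room temperature; enzyme-free buffer wells were negative controls.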
Hits are given with their value; i = inactive; ? = inconclusive; nt = no result shown; ! = not active in a repeat; [ ] = another dose, or the depositor's remark. Sampled rows, rich in hits. Any-hit rate of the full collection: about 2.8%. Unless noted, calls come from the whole dose curve; as a rule, active = well fitted curve in the direction sought with a large enough effect; inconclusive = small, poorly fitted or top-dose-only effect, or another doubt; inactive = no such curve, though single readings can be large; an effect the other way counts as inactive or inconclusive.

SMILES	WRN inhibitor	PI5P4Ka inh	POLH inh	Pol kappa inh	POLB inh	Pol iota inh
COc1cccc(NC(=O)CSc2ncc(S(=O)(=O)c3ccc(C)c(C)c3)c(=O)[nH]2)c1	nt	nt	i	i	i	i
Cc1noc2ncnc(N3CCCC(C(=O)Nc4cccc(C(F)(F)F)c4)C3)c12 (centres undefined)	nt	nt	i	i	i	i
CCOC(=O)CCc1c(C)nc2cc(-c3cc(OC)cc(OC)c3)[nH]n2c1=O	nt	nt	i	i	28µM	i
COc1cccc(CN(C)C(=O)CN2C(=O)NC(c3ccccc3)(c3ccccc3)C2=O)c1	i	i	i	i	nt	i
CCCCC1(C)OC(=O)C(=Cc2ccc(SC)cc2)C(=O)O1 (centres undefined)	i	i	i	i	?	i
Cc1ccc2nc(NC(=O)COC(=O)CSc3nc(C)cc(C)n3)sc2c1	i	nt	i	i	25µM	i
COc1ccc(-c2cc(=O)c3c(O)cc(O[C@H]4OC(COC5OC(C)C(O)C(O)[C@H]5O)C(O)C(O)C4O)cc3o2)cc1O (some centres undefined)	nt	nt	nt	20µM	nt	nt
COc1cc(/C=C/c2cccc[n+]2C)ccc1OCC(=O)Nc1cccc(Cl)c1	i	i	i	i	40µM	?
N#Cc1ccsc1NC(=O)CSc1nnnn1-c1ccc(O)cc1	?	-61	50µM	i	?	?
CCN1/C(=C/c2cccc[n+]2C)Sc2ccc(OC)cc21	i[11.6 µM]	i	i	i	?	?
O=C(/C=C/c1cccc(Br)c1)Nc1nn[nH]n1	i	-69	i	i	i	i
Cc1ccc(-c2c(C3C4C=CCCC4(C)C(=O)N3Cc3ccccc3)ccc3ccccc23)cc1 (centres undefined)	nt	nt	nt	i	nt	i
COc1ccc(S(=O)(=O)N(CC(=O)NCc2ccco2)c2ccccc2OC)cc1	i[11.6 µM]	?	?	?	?	50µM
COc1ccc2c(c1)Cc1sc(NC(=O)c3cccc(Cl)c3)nc1-2	nt	nt	i	i	i	10µM
Cc1nc2c(C(=O)NCCc3ccccc3)c[nH]n2c(=O)c1Cc1ccccc1F	nt	nt	i	i	?	79µM
Cc1cc(C(F)(F)F)nn1Cc1n[nH]c(=S)n1Cc1ccccc1	i	-53.9	i	i	i	i
CN(C)c1nc(N/N=C/c2ccccc2O)nc(Nc2ccc(F)cc2)n1	i	i	79µM	?	?	i
CCC(=O)N(C)CCc1cc2c(c(OC)c1/C=N/NC(=O)c1ccc(Br)cc1)OCO2	i	i	i	i	i	?
Cc1ccc(NC2=C/C(=N/S(=O)(=O)c3cccs3)c3ccccc3C2=O)cc1	i	i	?	i	i	?
Cc1ccc(S(=O)(=O)N2CCN(C(=O)/C=C/c3ccco3)CC2)cc1	i	i	79µM	i	20µM	i
CC(C)c1ccc(/C=N/NC(=O)c2cc(-c3cccc([N+](=O)[O-])c3)n[nH]2)cc1	i	i	?	i	22.4µM	?
CS(=O)(=O)N1CCc2cc(C(=O)N3CCCC3)ccc21	i	i	i	i	i	i
O=C(Cc1ccc(F)cc1)NCCc1csc(-c2ccc(C(F)(F)F)cc2)n1	nt	nt	i	i	i	?
Cc1cc(O)c(C=O)c2c1C(=O)Oc1c(C)c(O)c3c(c1O2)C(O)OC3=O (centres undefined)	nt	nt	nt	10µM	nt	nt
Cc1ccc(C(=O)Oc2cc(-c3ccc4c(c3)OCO4)cc(=O)c3c(C)oc(C)c23)cc1	nt	nt	79µM	i	i	?
SMILES	WRN inhibitor	PI5P4Ka inh	POLH inh	Pol kappa inh	POLB inh	Pol iota inh
C/C=C/C=C/C(=O)N1CC2(CC(c3cccc(NC(=O)/C=C/C)c3)=NO2)C[C@@H]1C(N)=O (some centres undefined)	i[11.6 µM]	-50.5	?	?	i	39.8µM
O=C(O)CC(Sc1n[nH]c(=S)s1)C(=O)O (centres undefined)	i	?	i	i	25µM	?
CC(=C/c1ccccc1)/C=N/NC(=O)c1ccccn1	i	i	i	i	63µM	i
COc1ccc(-c2csc(NC(=O)c3ccccc3NS(=O)(=O)c3ccc(C)cc3)n2)cc1	i	i	20µM	?	?	32µM
Cc1ccc(-c2noc(-c3nnn(CC(=O)Nc4cc(C)cc(C)c4)c3N)n2)cc1	nt	nt	nt	i	i	i
Cc1nc(SCC(=O)NCc2ccco2)[nH]c(=O)c1C	i	nt	i	i	?	79µM
Cc1cccc(OCc2cc(=O)n3c(-c4ccccc4)csc3n2)c1C	nt	nt	?	i	28µM	?
Cc1cc(-c2[nH]nc3c2C(c2ccsc2)C(C#N)=C(N)O3)c(C)s1 (centres undefined)	i	-52	?	i	?	?
O=C(CSc1ccc(Br)c2cccc(Cl)c12)Nc1ccc(S(=O)(=O)Nc2nccs2)cc1	35µM	?	45µM	?	50µM	?
O=C(O)c1[nH]c2ccc(Cl)cc2c1CC(=O)N1CCN(c2ccccc2)CC1	i	i	i	i	?	i
Cc1ccc(-c2nc(N/N=C/c3ccncc3)c3ccccc3n2)cc1	i	nt	45µM	i	?	?
CCN(CC(=O)NC1CCS(=O)(=O)C1)S(=O)(=O)c1c(C)c(C)cc(C)c1C (centres undefined)	i	i	i	i	nt	i
O=C(CSc1nnc(CCc2ccccc2)n1-c1ccc(Cl)cc1)c1ccccc1	i	-50	i	i	i	i
CC(C)(C)n1ncc2c(=O)n(Cc3ccc(Cl)c(OC(F)(F)F)c3)cnc21	nt	nt	nt	i	nt	i
Cc1nnc2ccc(-c3ccc(NS(=O)(=O)c4ccccc4F)cc3)nn12	i	i	i	i	nt	?
COc1cc(NC(=O)CCS(=O)(=O)c2ccc3c(c2)CC(=O)N3C)cc(OC)c1OC	nt	nt	i	i	i	i
O=C(Cc1ccc(S(=O)(=O)N2CCCC2)s1)Nc1nc2c(s1)CCCC2	i	?	18µM	i	?	?
O=C(O)CCc1ccc(-c2ccc(Cl)cc2)n1CCC(=O)O	i	nt	?	i	i	i
O=C(NNc1ccc([N+](=O)[O-])cc1)c1ccccc1Cl	i	i	i	i	i	i
Cc1ccc(NC(=S)NNC(=O)c2ccc(N3CCOCC3)c([N+](=O)[O-])c2)cc1C	i	i	i	i	i	i
O=[N+]([O-])c1ccc(NN=Cc2cccc3ccccc23)cc1	i	i	i	i	nt	i
CC(C)(C)c1ccc(C(=O)OCC(=O)NCc2ccco2)cc1	i	i	i	i	nt	i
Cc1coc2c(C)c3oc(=O)c(CCC(=O)N[C@@H](C)C(=O)N[C@@H](Cc4ccccc4)C(=O)O)c(C)c3cc12	i	i	28µM	?	?	i
CN(CC(=O)Nc1cccc(F)c1)C(=O)CCSc1ccc(F)cc1	i	i	i	i	nt	i
Cc1cc(C)c(S(=O)(=O)N(CC(=O)NCc2cccnc2)C2CCCCC2)c(C)c1	i	i	i	i	i	89µM
CC(C)c1ccc(/C=C2\SC(=O)N(CC(=O)NC3CCS(=O)(=O)C3)C2=O)cc1 (centres undefined)	i[11.6 µM]	i	50µM	i	?	16µM
